Our source for the INHIBITION values is ChEMBL document CHEMBL4513216, “Probing the Open Global Health Chemical Diversity Library for Multistage-Active Starting Points for Next-Generation Antimalarials” (ACS Infect Dis, 2020).

Screen size: about 65,000 compounds; about 2,100 (3.2%) showed an effect of 50% or more. The median lay at about -52%. The sample holds strong results, similar compounds and a random draw of the others, so the mix is not that of the screen.

This assay has as its system Plasmodium falciparum. Kind of assay: Screen against P. falciparum Asexual Blood Stage (ABS), at 5uM. Particulars: tested at 5 uM. It counts as functional, Dd2.
Turning to `O[C@@H]1CN(c2noc(C3CC3)n2)CC[C@H]1c1ccc2ccccc2c1`, the INHIBITION is recorded as -24.7%.
For `CN1C[C@H](c2ccccc2)[C@H]2CN(C(=O)Cc3cccc(O)c3)CC[C@H]21` the value was 48.1%; for `CCSc1ncc(-c2cc(C3CC3)nc(N)c2C#N)cn1`, 4.79%.
For `Cc1csc(N2CCN(CC(=O)Nc3ccncc3)CC2C)n1` (configuration not stated) the value was -32.7%; for `O=C1CN(c2ccc(CNC(=O)Nc3nnc(C4CC4)s3)cc2)CCN1`, -5.48%; for `O=S(=O)(c1ccccc1F)N1CCCC(c2nccs2)C1` (configuration not stated), -129%.
For `c1cnc(N2CCCC3(CCN(CC4CCOC4)CC3)C2)nc1` (configuration not stated) the value was 56.4%.
For `Cn1nc(C(=O)NCc2ccc(Cl)cc2)c2c1CCS(=O)(=O)C2`, the INHIBITION came to -79%.
For `c1cnc(N2CCC3(CC2)CC(NCC2CC2)c2ccccc23)nc1` (configuration not stated) the value was 54.2%; for `COc1ccc(Oc2cccc(C#N)n2)cc1CN1CCCC1`, -20.2%; for `CCc1ccsc1C(=O)N1CCN(CCN2C(=O)CCC2=O)CC1`, -170%.
For `O=C(NC1CCC1)C1=NOC2(CCN(Cc3ccc(F)cc3)C2)C1` (configuration not stated) the value was -11.6%; for `O=C(c1n[nH]c(=O)c2ccccc12)N1CCC(O)(CN2CCOCC2)C1` (configuration not stated), -74.2%.
For the compound `Cn1cc(-c2cnc3n2CCC32CCN(S(=O)(=O)C3CC3)CC2)cn1`, the INHIBITION is given as -61.5%.
On to `CCC(CN1CCCC1)NC(=O)C1(c2ccc(F)cc2)CC1` (configuration not stated), for which the INHIBITION turned out to be 59.1%.
In the case of `CN(C)Cc1cnc(C2CCN(C(=O)c3ccc(F)cc3)C2)[nH]1` (configuration not stated) it was -144%; in that of `NC(=O)c1cc(C2CCCN(CCc3ccc4c(c3)CCO4)C2)n[nH]1` (configuration not stated), -88.6%.
On to `CN(C)CC1(O)CCN(S(=O)(=O)c2ccc(F)c(F)c2)C1` (configuration not stated), for which the INHIBITION is on record as 20.7%.
For `Cc1cc(N2CCCN(c3ccnc(C)c3)CC2)ccn1` the value was -86.7%; for `CCCn1ccnc1CN1CCc2[nH]cnc2C1Cc1ccccc1` (configuration not stated), 66.5%.
For `CN(C(=O)c1ccc(S(=O)(=O)NC(C)(C)C)cc1)C1(C#N)CCC1` the value was 5.67%.
In the case of `COCCNc1ncc(-c2cccc(F)c2)c(-c2nccn2C)n1` it was -10.2%.
In the case of `O=C(CSCCN1CCOCC1)N1CCc2ccccc2C1`, the INHIBITION was -92.5%.
In the case of `CN(Cc1ccccc1)C(=O)CCN1C[C@H](C2CC2)[C@@H](N(C)C)C1` it was 51.9%; in that of `O=C(Cn1ccnc1)N1C[C@@H]2CC[C@H](Oc3ccc(Cl)cc3)[C@@H]2C1`, -41.4%; in that of `Cn1cccc1CN1CCC2(CC1)CN(c1ncccn1)CCO2`, -28.5%.
As for `COc1c(CNCc2cccnc2N2CCN(C)CC2)c(C)nn1C`, the INHIBITION is -95.3%.
On to `Cc1ccc(CN2CCn3cc(CN4CCN(C)CC4)nc3C2)cc1`, for which the INHIBITION is on record as -112%.
Turning to `Cc1cc2n(n1)CC(CNCc1ccc(OCC3CC3)nc1)CN2` (configuration not stated), the INHIBITION was -101%.
In the case of `CN1CCCCC1c1ncc2c(n1)CCN(Cc1ccc(Cl)c(F)c1)C2` (configuration not stated) it was 65.6%; in that of `CCN1CCCC1CN(CCN(C)C)S(=O)(=O)c1ccc(C#N)cc1` (configuration not stated), 59.7%; in that of `Cc1cc2ccccc2n1CCC(=O)N1CCCC2(CC1)CNC(=O)O2` (configuration not stated), 21.3%.
In the case of `CN1CCC(c2cccc(Cc3ccccc3)n2)CC1` it was 3.76%; in that of `Nc1ncc(-c2ccc(F)cc2)c(C2CCCNC2)n1` (configuration not stated), 50.3%; in that of `CC1(C)[C@@H]2CC=C(CN3CCCn4nc(C(=O)O)cc4C3)[C@H]1C2`, -37.3%.
In the case of `CN1CCOC(CNC(=O)C2(c3ccccc3)CCC2)C1` (configuration not stated) it was -66.7%.
With `CNc1cncc(C2CCCN2Cc2ccn(C)n2)n1` (configuration not stated), the INHIBITION is given as -1.9%.
For `CCC(CN1CCCC1)n1cncc1-c1cnn(-c2ccc(F)cc2)c1` (configuration not stated), the INHIBITION is recorded as 43%.
In the case of `COc1ccc(Oc2ncccc2C(F)(F)F)cc1CN1CCCC1` it was 32.5%.
In the case of `O=C(NCc1nncn1-c1ccccc1)C1CCCCC1` it was -107%; in that of `Cc1nccc(C(=O)NC(CN2CCCC2=O)c2ccccc2)n1` (configuration not stated), -66.1%.
In the case of `Oc1coc2cc(OC[C@@H]3CCCN4CCCC[C@H]34)ccc12` it was -8.29%.
For `Cn1nccc1C(=O)N1CCCN(CCCc2ccccc2)CC1`, the INHIBITION was -14.1%.
In the case of `Cc1cnn(CCNCCCOc2ccc(C#N)cc2)c1` it was 65.9%; in that of `Cc1[nH]c2ccccc2c1-c1ccnc(N[C@@H](CO)C(C)C)n1`, -9.36%; in that of `Cc1noc([C@@H]2C[C@H]3OCC[C@H]3N(Cc3sccc3C)C2)n1`, -15.2%.
For `COc1cc(N2C[C@@H]3COC[C@]3(COc3ncccc3F)C2)ncn1` the value was -25.8%; for `Cc1nn(-c2ccccc2)c(C)c1-c1ccnc(N2CCCOCC2)n1`, -64.7%; for `COc1ccc2ccccc2c1CNCC1CCS(=O)(=O)C1` (configuration not stated), 67.4%.
On to `Cc1cccn2cc(CN3CCCC(c4noc(C5CC5)n4)C3)nc12` (configuration not stated), for which the INHIBITION came out at 54.6%.
As to `CCC(CNC(=O)c1ccc(Br)o1)N1CCc2ccccc2C1` (configuration not stated), the INHIBITION was 16.3%.
For `CSCCCN1CCN(c2ccc(Cl)cn2)CC1` the value was 30.7%.
